What was measured:
Experiment in all cases: log2 ratio of Biotin-Ahx-Ub-VS probe labelling (fragment/DMSO); higher = less target engagement (more negative = stronger competition), active = hit call of the paper (q ≤ 0.05, log2 ratio ≤ -1)
Conditions in all cases: compound concentration: 200 uM; treatment time: 3 h
USP42 = target: T1, USP42 (UniProt Q9H9J4)
T1 sequence (whole entry): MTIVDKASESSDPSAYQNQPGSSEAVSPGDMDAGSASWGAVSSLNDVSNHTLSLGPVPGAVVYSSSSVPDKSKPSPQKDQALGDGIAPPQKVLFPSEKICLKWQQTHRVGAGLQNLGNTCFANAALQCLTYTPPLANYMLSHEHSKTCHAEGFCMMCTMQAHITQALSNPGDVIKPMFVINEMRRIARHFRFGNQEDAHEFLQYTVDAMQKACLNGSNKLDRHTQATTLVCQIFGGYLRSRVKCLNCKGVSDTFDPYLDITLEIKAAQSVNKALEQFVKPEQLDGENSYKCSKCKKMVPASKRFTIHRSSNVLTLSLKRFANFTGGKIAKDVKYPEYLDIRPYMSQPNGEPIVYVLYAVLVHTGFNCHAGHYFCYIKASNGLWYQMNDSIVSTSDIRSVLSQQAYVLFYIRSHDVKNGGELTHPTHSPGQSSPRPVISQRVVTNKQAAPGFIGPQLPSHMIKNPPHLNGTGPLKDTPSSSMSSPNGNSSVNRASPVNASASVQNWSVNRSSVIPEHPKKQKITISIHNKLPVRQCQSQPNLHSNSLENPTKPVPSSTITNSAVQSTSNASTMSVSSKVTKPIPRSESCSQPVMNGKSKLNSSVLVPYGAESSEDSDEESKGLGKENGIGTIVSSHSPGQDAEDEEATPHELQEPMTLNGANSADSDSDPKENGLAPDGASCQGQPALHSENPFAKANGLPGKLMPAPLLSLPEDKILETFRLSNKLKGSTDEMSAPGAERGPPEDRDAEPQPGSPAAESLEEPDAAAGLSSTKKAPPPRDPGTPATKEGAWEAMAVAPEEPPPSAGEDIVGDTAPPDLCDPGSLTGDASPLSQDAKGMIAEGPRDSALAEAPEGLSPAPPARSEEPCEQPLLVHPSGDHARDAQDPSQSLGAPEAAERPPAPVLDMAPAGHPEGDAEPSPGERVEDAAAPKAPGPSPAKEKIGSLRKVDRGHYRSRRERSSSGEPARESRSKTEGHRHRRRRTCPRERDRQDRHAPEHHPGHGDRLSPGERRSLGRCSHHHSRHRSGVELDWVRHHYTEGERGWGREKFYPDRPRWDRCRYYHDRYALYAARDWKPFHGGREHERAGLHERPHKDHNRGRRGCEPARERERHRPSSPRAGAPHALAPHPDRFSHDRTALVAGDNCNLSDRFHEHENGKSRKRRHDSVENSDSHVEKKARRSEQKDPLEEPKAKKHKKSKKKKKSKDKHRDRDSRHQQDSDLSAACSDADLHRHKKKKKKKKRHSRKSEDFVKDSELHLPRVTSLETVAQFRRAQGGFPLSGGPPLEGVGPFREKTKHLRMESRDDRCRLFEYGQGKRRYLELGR
Summary of the method: (§1)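 Average log2 ratios of fragment over vehicle were obtained by unpaired t-test from global-median-normalised Spectronaut label-free quantities. Proteins with ≥2 unique peptides were included. HEK293T lysate (495 µg per sample) was treated in triplicate with fragment at 200 µM or vehicle for 3 h, then with Biotin-Ahx-Ub-VS at 0.5 µM final for 1 h, and labelled DUBs were NeutrAvidin-enriched and run by diaPASEF LC-MS/MS.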

USP46 = USP46 (UniProt P62068)
USP46, sequence (P62068 whole entry): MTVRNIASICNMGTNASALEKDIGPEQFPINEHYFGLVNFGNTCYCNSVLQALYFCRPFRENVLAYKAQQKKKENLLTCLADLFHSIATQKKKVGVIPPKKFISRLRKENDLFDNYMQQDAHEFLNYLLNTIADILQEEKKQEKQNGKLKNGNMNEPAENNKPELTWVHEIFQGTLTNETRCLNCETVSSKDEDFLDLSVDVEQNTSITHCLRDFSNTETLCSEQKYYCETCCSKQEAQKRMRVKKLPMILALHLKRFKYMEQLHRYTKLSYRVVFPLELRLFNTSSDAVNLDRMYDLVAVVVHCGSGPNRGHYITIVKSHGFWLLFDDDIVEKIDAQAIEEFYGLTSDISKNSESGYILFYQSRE
Summary of the method: as §1

USP47 = target: T2, USP47 (UniProt Q96K76)
T2 sequence (whole entry): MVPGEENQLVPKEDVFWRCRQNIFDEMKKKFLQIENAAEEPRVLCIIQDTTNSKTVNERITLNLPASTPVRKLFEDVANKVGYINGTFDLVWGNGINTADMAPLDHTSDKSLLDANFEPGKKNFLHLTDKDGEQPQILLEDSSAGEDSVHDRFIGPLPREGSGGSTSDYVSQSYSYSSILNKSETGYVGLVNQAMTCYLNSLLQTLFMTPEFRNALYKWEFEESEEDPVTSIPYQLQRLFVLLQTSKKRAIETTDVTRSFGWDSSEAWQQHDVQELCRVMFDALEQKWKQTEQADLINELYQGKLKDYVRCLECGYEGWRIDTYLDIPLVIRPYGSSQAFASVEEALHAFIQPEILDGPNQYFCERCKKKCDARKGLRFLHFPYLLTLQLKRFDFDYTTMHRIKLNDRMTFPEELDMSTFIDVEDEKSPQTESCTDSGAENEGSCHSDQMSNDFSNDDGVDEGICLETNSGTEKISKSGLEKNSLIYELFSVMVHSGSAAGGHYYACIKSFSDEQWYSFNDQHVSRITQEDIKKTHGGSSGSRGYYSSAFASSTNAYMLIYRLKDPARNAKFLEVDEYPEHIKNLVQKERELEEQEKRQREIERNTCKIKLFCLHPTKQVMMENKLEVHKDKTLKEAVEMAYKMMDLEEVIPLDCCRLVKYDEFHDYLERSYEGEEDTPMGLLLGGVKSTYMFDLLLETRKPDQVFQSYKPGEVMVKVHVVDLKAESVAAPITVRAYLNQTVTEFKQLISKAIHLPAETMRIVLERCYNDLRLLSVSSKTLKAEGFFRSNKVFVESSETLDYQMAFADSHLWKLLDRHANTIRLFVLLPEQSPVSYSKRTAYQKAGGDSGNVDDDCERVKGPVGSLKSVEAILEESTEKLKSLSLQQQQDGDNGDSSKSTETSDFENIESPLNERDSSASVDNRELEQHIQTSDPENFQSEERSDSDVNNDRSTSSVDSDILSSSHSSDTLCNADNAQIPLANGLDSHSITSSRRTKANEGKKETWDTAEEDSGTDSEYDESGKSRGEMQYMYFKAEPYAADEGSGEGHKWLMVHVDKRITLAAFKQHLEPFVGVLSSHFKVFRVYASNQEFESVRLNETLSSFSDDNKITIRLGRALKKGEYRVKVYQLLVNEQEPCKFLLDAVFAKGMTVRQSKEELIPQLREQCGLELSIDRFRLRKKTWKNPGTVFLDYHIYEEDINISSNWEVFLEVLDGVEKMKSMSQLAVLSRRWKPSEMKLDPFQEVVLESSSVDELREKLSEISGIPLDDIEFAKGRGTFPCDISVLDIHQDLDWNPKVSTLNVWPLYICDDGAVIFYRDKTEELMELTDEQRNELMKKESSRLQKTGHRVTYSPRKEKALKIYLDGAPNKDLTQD
Summary of the method: as §1

USP48 = target: T3, USP48 (UniProt Q86UV5)
T3 sequence (whole entry): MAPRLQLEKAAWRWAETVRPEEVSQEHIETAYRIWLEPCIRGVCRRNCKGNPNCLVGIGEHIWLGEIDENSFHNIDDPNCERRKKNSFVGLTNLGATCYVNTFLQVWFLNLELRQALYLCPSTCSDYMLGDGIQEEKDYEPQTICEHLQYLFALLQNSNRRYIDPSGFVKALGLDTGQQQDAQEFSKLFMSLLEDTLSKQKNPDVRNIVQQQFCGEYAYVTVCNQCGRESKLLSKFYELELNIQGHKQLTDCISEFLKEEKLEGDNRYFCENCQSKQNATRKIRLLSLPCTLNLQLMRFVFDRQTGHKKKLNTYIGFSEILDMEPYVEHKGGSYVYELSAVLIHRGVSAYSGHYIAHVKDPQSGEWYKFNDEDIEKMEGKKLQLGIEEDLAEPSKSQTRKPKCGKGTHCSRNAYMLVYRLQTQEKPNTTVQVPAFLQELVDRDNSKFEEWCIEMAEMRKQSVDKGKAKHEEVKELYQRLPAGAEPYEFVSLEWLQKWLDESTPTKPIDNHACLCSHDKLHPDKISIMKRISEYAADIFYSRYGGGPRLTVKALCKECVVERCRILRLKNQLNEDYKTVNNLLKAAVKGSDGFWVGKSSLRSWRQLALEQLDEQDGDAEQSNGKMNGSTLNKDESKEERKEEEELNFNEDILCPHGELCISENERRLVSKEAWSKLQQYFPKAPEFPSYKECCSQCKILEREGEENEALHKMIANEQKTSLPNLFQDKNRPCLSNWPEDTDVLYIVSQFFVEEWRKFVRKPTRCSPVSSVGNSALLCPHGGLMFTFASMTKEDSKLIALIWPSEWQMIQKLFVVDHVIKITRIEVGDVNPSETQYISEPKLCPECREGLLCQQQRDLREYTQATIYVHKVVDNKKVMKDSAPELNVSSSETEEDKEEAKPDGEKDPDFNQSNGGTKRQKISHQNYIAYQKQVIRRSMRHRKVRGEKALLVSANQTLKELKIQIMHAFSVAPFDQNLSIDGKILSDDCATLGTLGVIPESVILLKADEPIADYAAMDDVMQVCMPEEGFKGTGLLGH
Summary of the method: as §1

USP5 = target: T4, USP5 (UniProt P45974)
T4 sequence (whole entry): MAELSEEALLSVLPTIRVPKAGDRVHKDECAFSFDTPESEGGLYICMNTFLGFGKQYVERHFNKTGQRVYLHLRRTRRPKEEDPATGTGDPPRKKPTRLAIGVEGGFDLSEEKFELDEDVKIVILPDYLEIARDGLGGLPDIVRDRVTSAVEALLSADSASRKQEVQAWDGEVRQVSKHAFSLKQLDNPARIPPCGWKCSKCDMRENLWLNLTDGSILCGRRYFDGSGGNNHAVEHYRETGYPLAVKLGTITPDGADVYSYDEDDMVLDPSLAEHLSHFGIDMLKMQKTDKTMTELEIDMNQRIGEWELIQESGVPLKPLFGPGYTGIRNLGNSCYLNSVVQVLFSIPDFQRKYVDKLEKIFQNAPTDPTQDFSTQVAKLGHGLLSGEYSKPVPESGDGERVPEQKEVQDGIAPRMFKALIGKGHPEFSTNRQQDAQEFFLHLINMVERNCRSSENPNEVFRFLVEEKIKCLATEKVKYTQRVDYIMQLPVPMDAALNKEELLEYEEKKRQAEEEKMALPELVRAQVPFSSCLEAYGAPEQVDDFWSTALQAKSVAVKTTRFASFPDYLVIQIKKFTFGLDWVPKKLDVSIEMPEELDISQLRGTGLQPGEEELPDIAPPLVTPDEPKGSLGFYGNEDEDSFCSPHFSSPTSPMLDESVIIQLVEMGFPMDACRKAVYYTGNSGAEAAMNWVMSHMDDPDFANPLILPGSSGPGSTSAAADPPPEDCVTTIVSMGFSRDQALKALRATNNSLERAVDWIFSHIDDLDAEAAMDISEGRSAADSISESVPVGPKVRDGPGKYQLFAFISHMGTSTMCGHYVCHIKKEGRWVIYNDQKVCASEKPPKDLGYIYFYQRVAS
Summary of the method: as §1

USP54 = USP54 (UniProt Q70EL1)
Summary of the method: as §1

USP7 = USP7 (UniProt Q93009)
USP7, sequence (Q93009 whole entry, looked up): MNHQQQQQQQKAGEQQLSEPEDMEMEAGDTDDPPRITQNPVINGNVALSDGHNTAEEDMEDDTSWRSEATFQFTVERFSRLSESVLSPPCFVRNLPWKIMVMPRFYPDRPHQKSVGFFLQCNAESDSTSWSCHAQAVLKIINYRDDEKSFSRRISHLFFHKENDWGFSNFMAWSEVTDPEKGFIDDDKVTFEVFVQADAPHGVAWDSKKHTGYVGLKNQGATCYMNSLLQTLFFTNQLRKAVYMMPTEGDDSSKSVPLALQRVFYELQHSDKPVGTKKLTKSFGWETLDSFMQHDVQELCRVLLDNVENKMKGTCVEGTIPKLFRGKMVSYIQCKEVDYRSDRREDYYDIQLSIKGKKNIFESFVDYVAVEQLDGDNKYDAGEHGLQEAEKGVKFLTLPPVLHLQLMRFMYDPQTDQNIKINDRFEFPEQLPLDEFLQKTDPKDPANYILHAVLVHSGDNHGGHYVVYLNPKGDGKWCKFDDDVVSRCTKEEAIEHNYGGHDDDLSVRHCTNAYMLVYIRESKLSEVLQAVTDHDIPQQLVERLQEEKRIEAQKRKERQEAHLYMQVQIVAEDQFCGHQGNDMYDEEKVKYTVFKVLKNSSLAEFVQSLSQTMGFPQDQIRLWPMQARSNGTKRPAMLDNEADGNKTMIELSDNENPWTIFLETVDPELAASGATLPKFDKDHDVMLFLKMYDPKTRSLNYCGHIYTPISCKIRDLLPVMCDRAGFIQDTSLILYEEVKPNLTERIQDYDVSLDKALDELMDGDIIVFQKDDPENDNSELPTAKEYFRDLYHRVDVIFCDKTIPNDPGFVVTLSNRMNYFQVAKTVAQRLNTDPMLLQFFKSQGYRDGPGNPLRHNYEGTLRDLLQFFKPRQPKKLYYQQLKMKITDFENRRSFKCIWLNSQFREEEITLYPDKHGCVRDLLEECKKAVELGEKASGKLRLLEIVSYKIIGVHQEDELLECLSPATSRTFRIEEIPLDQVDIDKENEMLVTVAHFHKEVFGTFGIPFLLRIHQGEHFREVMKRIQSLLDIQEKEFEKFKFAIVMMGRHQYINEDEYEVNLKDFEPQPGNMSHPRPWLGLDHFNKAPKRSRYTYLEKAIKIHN
Summary of the method: as §1

USP8 = target: T5, USP8 (UniProt P40818)
T5 sequence (whole entry): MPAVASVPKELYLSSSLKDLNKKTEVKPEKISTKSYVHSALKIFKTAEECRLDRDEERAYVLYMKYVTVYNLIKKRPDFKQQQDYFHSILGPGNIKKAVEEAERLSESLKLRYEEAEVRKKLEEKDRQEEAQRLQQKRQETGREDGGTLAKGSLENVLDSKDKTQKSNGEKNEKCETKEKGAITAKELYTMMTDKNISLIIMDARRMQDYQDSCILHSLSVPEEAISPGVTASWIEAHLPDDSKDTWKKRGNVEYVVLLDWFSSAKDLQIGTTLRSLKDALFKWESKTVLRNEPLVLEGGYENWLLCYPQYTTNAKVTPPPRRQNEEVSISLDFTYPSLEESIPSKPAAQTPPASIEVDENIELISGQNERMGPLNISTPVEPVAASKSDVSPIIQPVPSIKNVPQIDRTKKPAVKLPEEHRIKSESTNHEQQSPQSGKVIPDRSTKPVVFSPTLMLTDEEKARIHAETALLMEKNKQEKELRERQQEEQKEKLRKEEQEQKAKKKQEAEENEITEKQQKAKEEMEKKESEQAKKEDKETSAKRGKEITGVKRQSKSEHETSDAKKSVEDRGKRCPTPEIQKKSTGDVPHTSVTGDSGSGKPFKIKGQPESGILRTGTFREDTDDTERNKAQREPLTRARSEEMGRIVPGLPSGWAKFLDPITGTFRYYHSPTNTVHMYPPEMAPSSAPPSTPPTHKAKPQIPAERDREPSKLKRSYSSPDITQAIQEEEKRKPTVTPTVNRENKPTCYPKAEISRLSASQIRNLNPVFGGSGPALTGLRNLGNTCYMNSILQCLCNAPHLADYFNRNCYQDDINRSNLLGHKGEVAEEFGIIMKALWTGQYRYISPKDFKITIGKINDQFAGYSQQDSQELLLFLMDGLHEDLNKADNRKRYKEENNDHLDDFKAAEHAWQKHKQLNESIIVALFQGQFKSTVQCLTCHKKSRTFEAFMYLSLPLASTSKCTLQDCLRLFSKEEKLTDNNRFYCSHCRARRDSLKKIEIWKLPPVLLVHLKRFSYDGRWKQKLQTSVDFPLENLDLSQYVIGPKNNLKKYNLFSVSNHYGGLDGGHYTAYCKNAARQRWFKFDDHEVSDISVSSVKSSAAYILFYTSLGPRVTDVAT
Summary of the method: as §1

USP9X = USP9X (UniProt Q93008)
USP9X, sequence (Q93008 whole entry): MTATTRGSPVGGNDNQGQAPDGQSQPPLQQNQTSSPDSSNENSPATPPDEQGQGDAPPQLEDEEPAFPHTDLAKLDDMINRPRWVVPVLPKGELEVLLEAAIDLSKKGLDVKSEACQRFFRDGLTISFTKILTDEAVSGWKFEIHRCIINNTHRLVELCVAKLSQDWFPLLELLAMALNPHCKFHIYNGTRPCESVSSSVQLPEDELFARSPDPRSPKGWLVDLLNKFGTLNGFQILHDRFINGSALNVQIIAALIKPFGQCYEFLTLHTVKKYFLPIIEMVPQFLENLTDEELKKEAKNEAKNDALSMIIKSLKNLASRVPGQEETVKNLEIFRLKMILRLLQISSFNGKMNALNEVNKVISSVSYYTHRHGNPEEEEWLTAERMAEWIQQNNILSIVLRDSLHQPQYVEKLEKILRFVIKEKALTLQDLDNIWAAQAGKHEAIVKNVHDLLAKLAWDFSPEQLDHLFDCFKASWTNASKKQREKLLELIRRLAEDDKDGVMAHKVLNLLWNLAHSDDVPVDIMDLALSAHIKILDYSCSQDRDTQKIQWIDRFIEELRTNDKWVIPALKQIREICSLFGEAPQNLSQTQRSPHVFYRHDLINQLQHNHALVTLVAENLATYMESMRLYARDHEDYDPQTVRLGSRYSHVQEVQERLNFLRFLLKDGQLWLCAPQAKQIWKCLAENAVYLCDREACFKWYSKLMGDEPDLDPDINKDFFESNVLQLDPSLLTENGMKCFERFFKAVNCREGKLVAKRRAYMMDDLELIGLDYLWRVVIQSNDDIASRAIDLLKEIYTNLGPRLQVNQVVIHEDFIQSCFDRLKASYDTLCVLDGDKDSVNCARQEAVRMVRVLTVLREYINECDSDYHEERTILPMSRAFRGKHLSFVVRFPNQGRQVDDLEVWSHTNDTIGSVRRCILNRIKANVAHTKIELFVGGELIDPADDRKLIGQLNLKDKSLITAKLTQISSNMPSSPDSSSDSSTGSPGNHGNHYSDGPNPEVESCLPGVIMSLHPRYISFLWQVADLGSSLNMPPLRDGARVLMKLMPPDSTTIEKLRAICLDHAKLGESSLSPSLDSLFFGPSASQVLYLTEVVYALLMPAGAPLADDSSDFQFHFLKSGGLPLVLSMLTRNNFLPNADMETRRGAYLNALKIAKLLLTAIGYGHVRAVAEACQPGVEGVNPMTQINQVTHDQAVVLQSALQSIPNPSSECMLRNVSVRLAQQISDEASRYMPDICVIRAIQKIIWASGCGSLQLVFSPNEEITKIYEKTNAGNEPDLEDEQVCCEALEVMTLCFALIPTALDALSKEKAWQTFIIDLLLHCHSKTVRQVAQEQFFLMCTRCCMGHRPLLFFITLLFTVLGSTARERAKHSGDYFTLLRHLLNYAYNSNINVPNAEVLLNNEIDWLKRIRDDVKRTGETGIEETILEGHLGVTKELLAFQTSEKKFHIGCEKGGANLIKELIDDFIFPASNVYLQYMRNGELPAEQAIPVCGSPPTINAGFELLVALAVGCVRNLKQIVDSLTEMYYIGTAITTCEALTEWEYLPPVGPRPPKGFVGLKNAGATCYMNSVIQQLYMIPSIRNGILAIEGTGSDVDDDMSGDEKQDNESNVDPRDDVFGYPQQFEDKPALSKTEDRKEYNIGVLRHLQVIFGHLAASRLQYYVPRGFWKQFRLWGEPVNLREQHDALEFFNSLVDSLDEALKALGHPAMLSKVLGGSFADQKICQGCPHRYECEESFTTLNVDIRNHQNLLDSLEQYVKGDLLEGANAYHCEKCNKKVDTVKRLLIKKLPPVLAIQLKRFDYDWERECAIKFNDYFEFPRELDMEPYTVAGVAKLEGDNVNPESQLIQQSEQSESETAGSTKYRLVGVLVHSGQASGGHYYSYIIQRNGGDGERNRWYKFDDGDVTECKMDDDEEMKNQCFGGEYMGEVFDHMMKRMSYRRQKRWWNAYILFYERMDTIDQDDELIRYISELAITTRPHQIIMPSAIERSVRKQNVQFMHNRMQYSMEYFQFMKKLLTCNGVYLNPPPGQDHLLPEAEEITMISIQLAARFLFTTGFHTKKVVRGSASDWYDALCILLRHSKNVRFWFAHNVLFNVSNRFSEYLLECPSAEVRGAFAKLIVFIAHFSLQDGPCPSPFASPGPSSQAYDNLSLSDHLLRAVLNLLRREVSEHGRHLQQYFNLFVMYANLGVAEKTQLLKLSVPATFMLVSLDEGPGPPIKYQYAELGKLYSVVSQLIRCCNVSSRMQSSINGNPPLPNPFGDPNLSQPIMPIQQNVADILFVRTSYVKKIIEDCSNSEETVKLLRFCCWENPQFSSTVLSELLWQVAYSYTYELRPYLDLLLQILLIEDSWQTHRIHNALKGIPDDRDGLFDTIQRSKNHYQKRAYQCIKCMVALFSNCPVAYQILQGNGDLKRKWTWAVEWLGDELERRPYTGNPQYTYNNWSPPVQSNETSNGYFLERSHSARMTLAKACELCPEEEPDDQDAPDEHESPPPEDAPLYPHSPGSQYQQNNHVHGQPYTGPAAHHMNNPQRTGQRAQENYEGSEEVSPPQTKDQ
Summary of the method: as §1

UniProt O00487 = target: UniProt O00487
UniProt O00487, sequence (O00487 whole entry): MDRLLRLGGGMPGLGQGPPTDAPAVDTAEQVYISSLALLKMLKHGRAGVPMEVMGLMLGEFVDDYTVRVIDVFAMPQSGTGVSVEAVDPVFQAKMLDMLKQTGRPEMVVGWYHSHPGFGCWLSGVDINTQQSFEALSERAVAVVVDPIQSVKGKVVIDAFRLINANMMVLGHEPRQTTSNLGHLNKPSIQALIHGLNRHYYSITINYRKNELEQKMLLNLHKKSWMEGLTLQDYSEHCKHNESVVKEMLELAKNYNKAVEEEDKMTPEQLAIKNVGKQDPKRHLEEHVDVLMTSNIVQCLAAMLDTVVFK
Summary of the method: as §1

Measured: log2 ratio of Biotin-Ahx-Ub-VS probe labelling

CNC(=O)Cn1cc(NC(=O)CCl)cn1
inactive: USP42 -0.595 | USP46 0.000623 | USP47 0.0561 | USP48 0.0267 | USP5 -0.241 | USP54 0.48 | USP7 -0.438 | USP8 -0.282 | USP9X -0.287 | UniProt O00487 -0.0928

Reference: the supplement of paper PMC11732987, “Enantioselective OTUD7B fragment discovery through chemoproteomics screening and high-throughput optimisation” (Communications Chemistry, 2025)
